SW480 rerep: A quantitative high throughput screen for small molecules that induce DNA re-replication in SW480 colon adenocarcinoma cells. hit rate 1.8% among 340,000. Potency, µM (titrated, usually from 46.1 µM), usual class: activators. AID 624297, 2012. SW480 DNA re-replication, Hoechst DNA content imaging, 48 h; also: nearly all actives have a fitted effect of over 55% in size
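250 cells/well; 23 nL cpd via pin tool; 48 hr, 37 C, 5% CO2; Hoechst 40 min; imager read of total nuclear intensity, ex 405/em 500-530 nm.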
RGS4 inh: Inhibitors of Regulator of G Protein Signaling (RGS) 4: qHTS. Potency, µM (highest dose often 114 µM), usual class: inhibitors. AID 504845, 2011. Transcreener GDP fluorescence polarization, RGS4-accelerated GTP hydrolysis. hit rate 0.039% among 390,000. Regulator of G-protein signaling 4 (Homo sapiens), P49798; also: nearly all actives have a fitted effect of over 75% in size
Target sequence (P49798 whole entry, looked up): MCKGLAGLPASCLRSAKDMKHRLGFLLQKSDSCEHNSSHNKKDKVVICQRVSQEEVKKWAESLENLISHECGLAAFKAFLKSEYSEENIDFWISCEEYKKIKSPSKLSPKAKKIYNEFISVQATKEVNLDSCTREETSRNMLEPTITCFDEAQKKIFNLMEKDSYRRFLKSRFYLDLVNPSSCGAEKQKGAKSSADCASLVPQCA
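MLSMR compounds (23 nl, pin-transferred) preincubated 10 min at room temperature with a 500nM (2x) first reagent, then RGS4 at 900nM (2x) plus Transcreener GDP mix added; fluorescence polarization (620/688 nm) read before and after 90 min at 30 °C.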
KB-3-1 tox: qHTS assay for MDR1-selective chemotherapeutics: Primary screen using the parental adenocarcinoma cell KB-3-1; KB-3-1 viability, CellTiter-Glo ATP luminescence, 72 h; Potency, µM (titrated, usually from 46.1 µM), hits mostly cytotoxic; hit rate 1.4% among 400,000; also: nearly all actives have a fitted effect of over 60% in size
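Parental KB-3-1 viability, qHTS format: 72 h compound exposure, 37 °C; CellTiter-Glo; media-only wells and DMSO plates as controls; concentration-effect fits on corrected data.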
PTAP TSG101 blk: qHTS Assay for Iinhibitors of HIV-1 Budding by Blocking the Interaction of PTAP/TSG101; 340,000 tested, under 10 active; Tumor susceptibility gene 101 protein (Homo sapiens), Q99816; Fluorescence polarization, FITC-PTAP peptide / Tsg101 binding; Potency, µM (titrated, usually from 115 µM), usual class: inhibitors; active = well fitted inhibition curve with a large enough effect in the main read-out, with a control signal flat, not every such curve was filed as active; inconclusive = small, poorly fitted or top-dose-only effect, or effect the other way, or a change in a side signal; inactive = no such curve, though single readings can be large or run the other way
Target sequence (Q99816 whole entry, looked up): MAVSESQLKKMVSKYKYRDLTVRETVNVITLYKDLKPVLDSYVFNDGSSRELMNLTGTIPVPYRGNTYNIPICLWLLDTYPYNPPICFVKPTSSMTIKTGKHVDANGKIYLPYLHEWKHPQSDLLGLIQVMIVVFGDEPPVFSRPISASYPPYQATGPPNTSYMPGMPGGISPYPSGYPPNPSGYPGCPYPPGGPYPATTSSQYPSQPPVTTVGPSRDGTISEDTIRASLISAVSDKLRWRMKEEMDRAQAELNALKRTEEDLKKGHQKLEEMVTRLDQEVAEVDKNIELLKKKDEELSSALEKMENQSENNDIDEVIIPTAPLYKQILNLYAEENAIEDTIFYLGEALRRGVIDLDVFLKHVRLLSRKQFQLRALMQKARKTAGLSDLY
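FP read-out: FITC-PTAP peptide, 50 nM final, binding Tsg101 binding domain, 10 uM final; 20 min, r.t.; 10 mM HEPES pH 7.5, 0.15 M NaCl, 0.01% Tween 20, 3 mM EDTA, 0.1 mM TCEP.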
KB-V1 cytotox: qHTS assay for MDR1-selective chemotherapeutics: Primary screen using the drug-selected MDR subline cells KB-V1. KB-V1 MDR cells viability, CellTiter-Glo, 72 h. Potency, µM (doses to about 46.1 µM), most hits filed as cytotoxic. hit rate 3.4% among 400,000; also: nearly all actives have a fitted effect of over 60% in size
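Cytotoxicity toward P-gp-expressing KB-V1 cells was determined as loss of CellTiter-Glo luminescence after 72 h at 37 degrees C. Compounds were tested in quantitative HTS format across a concentration range, with curves fitted to normalized data.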
MCF10A rerep: A quantitative high throughput screen for small molecules that induce DNA re-replication in MCF 10a normal breast cells; MCF 10A DNA re-replication, Hoechst nuclear intensity, 48 h; Potency, µM (series often up to 46.1 µM), hits mostly activators; hit rate 2.9% among 350,000; AID 624296, 2012; also: nearly all actives have a fitted effect of over 50% in size
Numbers stand for hits; . = inactive; ? = inconclusive; / = no result given; [ ] = remark or other dose. In the library only some 6.6% were active in any assay of this set; here they are far more common. Unless noted, calls follow the shape of the dose curve; as a rule, active = well fitted curve in the direction sought with a large enough effect; inconclusive = small, poorly fitted or top-dose-only effect, or another doubt; inactive = no such curve, though single readings can be large; an effect the other way counts as inactive or inconclusive.

SMILES	SW480 rerep	RGS4 inh	KB-3-1 tox	PTAP TSG101 blk	KB-V1 cytotox	MCF10A rerep
CC(NC(=O)Nc1nnc(C(F)(F)F)s1)(C(F)(F)F)C(F)(F)F	?	.	13µM	.	.	12µM
COc1cc(C(=O)NC2CCN(C)CC2)ccc1Nc1ncc2c(n1)N(C1CCCC1)CCC(=O)N2C(C)C	.[9.22 µM]	.	?	.	.	?
CC[n+]1c(/C=C/Nc2ccccc2)sc2ccccc21	?	?	?	.	?	.
C[N+](C)(C)CCC(=O)N1C/C(=C/c2ccccc2)C(=O)/C(=C\c2ccccc2)C1	0.73µM	?	?	.	10µM	?
N#CC1(NC(=O)CSc2nc3ccccc3s2)CCCCC1	.	.	.	.	16.4µM	.
Nc1nc(-c2ccccn2)nc(N)c1Cc1ccc(Cl)cc1Cl	10.3µM	.	?	.	?	?
O=C(c1cc2c(s1)-c1ccccc1OC2)N1CCN(c2ccc(F)cc2)CC1	/	.	.	/	.	/
O=S(=O)(c1cccc(Cl)c1)N1CCN(c2nc(-c3ccccc3)nc3ccccc23)CC1	/	.	?	/	.	/
O=C(Nc1ccc(Br)cc1)c1cc(-c2ccncc2)nc2ccccc12	16µM	.	?	.	.	?
CN(c1ccccc1)S(=O)(=O)c1cccc(C(=O)Nc2ccc3c(c2)CCC3)c1	?	.	?	.	5.8µM	.
O=[N+]([O-])c1ccccc1OCCCn1cnc2ccccc21	.	.	.	.	7.3µM	.
COC(=O)c1cc(C(=O)N2CCN(c3cccc(Cl)c3)CC2)cc([N+](=O)[O-])c1	0.73µM	.	1µM	.	?	?
Cn1c(Cc2ccccc2)nnc1SCC(=O)NCCc1ccccc1	.	.	.	.	.	0.58µM
COc1cccc2c1C(=O)c1c(O)c3c(c(O)c1C2=O)C[C@](O)(C(=O)CO)C[C@@H]3O[C@H]1C[C@H](N)[C@@H](O)[C@H](C)O1	.	/	/	/	/	.
COC(=O)c1ccc(NC(=O)CSc2ncc3c(n2)-c2cc(Cl)ccc2N(Cc2ccccc2)S3(=O)=O)cc1	/	.	.	/	.	/
COc1ccc(NC(=O)CCn2nc(-c3ccccc3OC)c3c(C)cc(C)nc32)cc1	/	.	/	/	/	/
Cc1ccc(-c2nc3ccccc3s2)cc1NC(=S)NC(=O)/C=C/c1ccco1	?	?	?	.	?	.
Cc1nc(NCCN2CCOCC2)c2oc3ccccc3c2n1	.	.	.	.	.	.
CCO[C@H]1OC(C(=O)NCc2nc3ccccc3[nH]2)=C[C@@H](C2CC2)[C@@H]1CCCO	3.3µM	.	.	.	.	3.7µM
c1cc2c3c(c1)CCC[N+]3(C1CCCCC1)CCC2	/	/	?	/	.	/
COCc1cc(O)c(O)c(O)c1-c1c(COC)cc(O)c(O)c1O	/	?	.	/	.	/
O=C(Cn1nc(-c2ccccc2)c2c(c1=O)CCCC2)Nc1ccc(F)c(Cl)c1	/	.	23µM	/	?	/
CN(C)CCCN1c2ccccc2CCc2ccccc21	.	/	.	.	?	/
CCC(=O)N1CCCc2cc(S(=O)(=O)N3CCC(C(=O)Nc4ccccc4CC)CC3)ccc21	/	.	.	/	?	/
CCOC(=O)c1[nH]c2ccc(Br)cc2c1NC(=O)CCN1CCC(C(=O)OCC)CC1	?	.[11.4 µM]	?	.	?	26µM
SMILES	SW480 rerep	RGS4 inh	KB-3-1 tox	PTAP TSG101 blk	KB-V1 cytotox	MCF10A rerep
COc1cc(C(=O)N=c2sc3ccccc3n2C)cc(OC)c1OC	.	.	.	.	4.6µM	.
CC[C@H](C)[C@@H]1NC(=O)[C@@H](CC(C)C)NC(=O)[C@H](C(C)C)NC(=O)[C@H]2CSSC[C@H](NC1=O)C(=O)N2	/	/	1.16µM	/	.	/
Cc1cc(O)c(-c2ccnc3cc(-c4ccccc4)nn23)cc1Cl	/	.	.	/	.	/
COc1cc(C(=O)OCCN2CCCCC2)ccc1O	.	.	.	.	.	.
CCCCc1c(-c2ccccc2OC)ncn1Cc1ccc(-c2ccccc2)cc1	/	/	?	/	10µM	/
Cc1ccccc1S(=O)(=O)Cc1ccc(C(=O)N2CCN(c3cccc(C)c3C)CC2)o1	4.1µM	.	5.2µM	.	5.8µM	2.3µM
COc1cccc(CNc2nc(NCc3ccccc3)nc3ccsc23)c1	/	/	?	/	9.2µM	/
Cc1ccc2c(c1)c1ncnc(N3CCN(c4ccccc4)CC3)c1n2C	.	.	.	.	?	?
CCCCCCCOC(=O)C[N+](C)(C)CCOC1CC2CCC1(C)C2(C)C (stereo unspecified)	?	.	21µM	.	.	?
CCOC(=O)c1c(Oc2ccc(C(C)=O)cc2)nnc(-c2ccccc2)c1-c1ccccc1	/	.	.	/	.	/
COc1ccc(C(=O)Nc2ccccc2N2CCOCC2)cc1[N+](=O)[O-]	.	.	.	.	21µM	.
CCOC(=O)C1CCN(C(=O)c2c(C)oc3c2C(=O)c2ccccc2C3=O)CC1	12µM	.	?	.	18µM	?
Cc1ccc(Nc2nc(N)nc(CSC(=S)N3CCN(c4ccccc4)CC3)n2)cc1	.	.	.	.	16µM	.
COc1cc(NCc2ccccc2O)c2ncccc2c1	.	.	.	.	.	20.6µM
C=C(C)CSc1nnc2[nH]c(=O)cc(N)n12	.[9.22 µM]	.	16.4µM	.	18.4µM	.
CCCCCCCCCCCCCCCCCCNc1ccn(C2OC(COP(=O)(O)OCC3OC(n4cc(F)c(=O)[nH]c4=O)CC3O)C(O)C2O)c(=O)n1 (stereo unspecified)	20.6µM	?	?	.	.	10.3µM
CCOc1ccccc1C(=O)Nc1cc2c(cc1N1CCOCC1)n(C)c(=O)n2C	/	.	.	/	.	/
O=S(=O)(c1ccc(NC(=S)Nc2ccccc2)cc1)N1CCOCC1	.	.	.	.	.	.
Cn1ncc2c(NNC(=O)Cc3ccccc3)ncnc21	.	.	.	.	.	.
Cc1ccc(N=C2NC(=O)/C(=C\c3ccc(C)s3)S2)cc1	.	.	.	.	.	.
C=C1C=C(C(F)(F)F)n2ncc(C(=O)NCc3ccc(F)cc3)c2N1	/	/	.	/	.	/
O=C(Nc1ccc(Br)cc1)c1cccc(C(=O)Nc2ccc(Br)cc2)c1	/	.	/	/	/	/
CCOc1ccccc1NC(=O)CSc1nc2c(oc3ccccc32)c(=O)n1-c1ccc(F)cc1	/	.	.	/	.	/
COc1ccc(CCNC(=O)Cn2cc(S(=O)(=O)Cc3ccccc3Cl)c3ccccc32)cc1OC	/	.	.	/	.	/
CC1=C(C(=O)Nc2ccccc2C)C(c2ccc(C)o2)n2c(s/c(=C/c3ccccc3)c2=O)=N1 (stereo unspecified)	.	.	.	.	.	.

Bioassay records deposited in PubChem BioAssay by National Center for Advancing Translational Sciences (NCATS).
